High-throughput results deposited in PubChem by National Center for Advancing Translational Sciences (NCATS).
12-LOX inh: Primary qHTS assay for inhibitors of human arachidonate 12S-lipoxygenase (ALOX12): Round 2; Polyunsaturated fatty acid lipoxygenase ALOX12 (Homo sapiens), P18054; purified 12hLO, xylenol orange hydroperoxide absorbance; Potency, µM (doses to about 108 µM), usual class: inhibitors; actives 1.1% (n = 580,000); AID 1671190, 2021
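Purified human 12hLO at 150 nM in 25 mM Hepes, 0.01% Triton X-100, pH 7.0, preincubated 15 min at room temperature with compound. Reaction started with 40 uM arachidonic acid, 30 min at room temperature. Hydroperoxide measured by Fe-xylenol orange, 573/405 nm absorbance ratio.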
Sfp PPTase inh: qHTS Assay for Inhibitors of Bacillus subtilis Sfp phosphopantetheinyl transferase (PPTase) | Biochemical Sfp PPTase activity, qHTS | Potency, µM, most hits filed as inhibitors | actives 3.5% (n = 310,000);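 further: the enzyme is Sfp with the accession as filed and its product quenches rhodamine fluorescence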
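Step 1, compound plus 15 nM Sfp-PPTase, 15 min, room temperature. Step 2, add rhodamine-CoA (5 uM) and BHQ-2-YbbR (12.5 uM). Step 3, read 525/598 nm fluorescence at 0 and 30 min.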
JMJD2A Tudor: qHTS Assay for Inhibitors of JMJD2A-Tudor Domain. Lysine-specific demethylase 4A (Homo sapiens), O75164. AlphaScreen JMJD2A-Tudor / H3K4me3 peptide binding. Potency, µM (highest dose often 114 µM), usual class: inhibitors. actives 4.4% (n = 390,000); further: nearly all actives have a fitted effect of over 50% in size
HP1b binding inh: HTS for Inhibitors of HP1-beta Chromodomain Interactions with Methylated Histone Tails; Chromobox protein homolog 1 (Homo sapiens), P83916; Potency, µM (series often up to 114 µM), actives largely listed as inhibitors; AlphaScreen HP1-beta / biotin-H3K9me3 peptide binding; actives 0.56% (n = 390,000); further: nearly all actives have a fitted effect of over 70% in size
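AlphaScreen: HP1-beta (50 nM) preformed 30 min with biotin-H3(1-18)K9me3 peptide (50 nM) in PBS pH 7.4, 0.01% Tween-20. Compound added for 30 min at RT, then streptavidin donor/nickel chelate acceptor beads (10 ug/mL) for 30 min.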
BAZ2B block: qHTS Assay for Inhibitors of BAZ2B; AlphaScreen BAZ2B-H3K14Ac peptide displacement; actives 4.4% (n = 360,000); Potency, µM (highest dose often 114 µM), actives largely listed as inhibitors; further: nearly all actives have a fitted effect of over 60% in size
Target sequence (Q9UIF8 whole entry, looked up): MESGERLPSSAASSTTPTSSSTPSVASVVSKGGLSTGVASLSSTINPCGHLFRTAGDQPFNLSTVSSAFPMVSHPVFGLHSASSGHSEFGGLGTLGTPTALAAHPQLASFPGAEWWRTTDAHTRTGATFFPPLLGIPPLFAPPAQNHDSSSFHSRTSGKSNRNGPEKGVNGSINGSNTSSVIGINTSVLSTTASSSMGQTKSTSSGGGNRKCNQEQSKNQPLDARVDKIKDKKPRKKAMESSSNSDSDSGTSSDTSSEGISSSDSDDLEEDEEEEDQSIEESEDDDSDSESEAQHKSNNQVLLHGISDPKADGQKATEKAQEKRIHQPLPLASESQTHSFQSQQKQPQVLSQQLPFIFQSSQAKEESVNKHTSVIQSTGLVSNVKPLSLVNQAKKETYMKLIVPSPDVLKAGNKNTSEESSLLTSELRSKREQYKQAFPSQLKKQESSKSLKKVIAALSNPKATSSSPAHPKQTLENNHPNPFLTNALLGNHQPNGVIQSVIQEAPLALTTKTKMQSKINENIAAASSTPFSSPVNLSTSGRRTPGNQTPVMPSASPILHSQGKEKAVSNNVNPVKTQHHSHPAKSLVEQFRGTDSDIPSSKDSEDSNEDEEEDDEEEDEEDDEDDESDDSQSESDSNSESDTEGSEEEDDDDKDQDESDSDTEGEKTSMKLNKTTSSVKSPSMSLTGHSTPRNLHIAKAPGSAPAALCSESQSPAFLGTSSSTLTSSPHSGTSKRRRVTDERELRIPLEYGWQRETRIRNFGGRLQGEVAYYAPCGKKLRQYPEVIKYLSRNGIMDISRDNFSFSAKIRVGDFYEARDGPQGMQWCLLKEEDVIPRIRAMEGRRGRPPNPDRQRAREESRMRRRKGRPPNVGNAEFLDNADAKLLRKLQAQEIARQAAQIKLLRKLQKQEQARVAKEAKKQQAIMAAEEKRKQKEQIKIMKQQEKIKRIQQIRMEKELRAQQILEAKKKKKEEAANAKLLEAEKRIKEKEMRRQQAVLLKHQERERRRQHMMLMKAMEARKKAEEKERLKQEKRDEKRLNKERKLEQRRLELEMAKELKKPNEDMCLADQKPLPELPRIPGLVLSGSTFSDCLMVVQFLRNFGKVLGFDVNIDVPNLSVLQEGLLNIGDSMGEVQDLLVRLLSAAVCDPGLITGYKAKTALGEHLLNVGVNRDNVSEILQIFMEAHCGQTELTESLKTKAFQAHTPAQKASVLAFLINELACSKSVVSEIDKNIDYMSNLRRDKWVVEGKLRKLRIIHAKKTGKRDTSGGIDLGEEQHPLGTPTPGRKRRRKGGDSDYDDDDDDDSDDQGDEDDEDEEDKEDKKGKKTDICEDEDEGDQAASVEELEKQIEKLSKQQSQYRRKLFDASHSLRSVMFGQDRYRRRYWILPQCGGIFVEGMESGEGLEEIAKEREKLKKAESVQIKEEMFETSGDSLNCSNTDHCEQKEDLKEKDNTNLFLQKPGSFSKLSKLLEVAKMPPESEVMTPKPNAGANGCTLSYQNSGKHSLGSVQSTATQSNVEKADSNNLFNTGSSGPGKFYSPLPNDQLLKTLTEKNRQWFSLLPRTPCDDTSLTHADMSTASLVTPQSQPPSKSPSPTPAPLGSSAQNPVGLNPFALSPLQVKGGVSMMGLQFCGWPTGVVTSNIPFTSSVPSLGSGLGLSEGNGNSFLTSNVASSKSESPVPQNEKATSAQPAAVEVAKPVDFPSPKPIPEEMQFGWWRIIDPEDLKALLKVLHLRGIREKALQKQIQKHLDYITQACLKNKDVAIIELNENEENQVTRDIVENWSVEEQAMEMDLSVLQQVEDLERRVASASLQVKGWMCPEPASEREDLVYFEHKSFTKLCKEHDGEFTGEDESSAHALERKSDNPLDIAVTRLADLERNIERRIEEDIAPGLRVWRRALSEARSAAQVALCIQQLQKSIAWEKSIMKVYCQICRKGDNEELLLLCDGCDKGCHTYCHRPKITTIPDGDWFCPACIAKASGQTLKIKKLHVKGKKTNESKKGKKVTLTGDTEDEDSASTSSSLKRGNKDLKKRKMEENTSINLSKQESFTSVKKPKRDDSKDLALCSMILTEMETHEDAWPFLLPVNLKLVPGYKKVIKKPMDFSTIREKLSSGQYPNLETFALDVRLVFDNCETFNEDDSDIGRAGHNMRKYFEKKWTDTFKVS
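Protein-peptide AlphaScreen: BAZ2B 50 nM, b-H3K14Ac 50 nM, 1x PBS pH 7.4 + 0.01% Tween-20. Preincubation 30 min RT; cpd 30 min RT (top 110 uM); beads 20 min RT, light-protected.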
G9a block: qHTS Assay for Inhibitors of Histone Lysine Methyltransferase G9a; actives 8.8% (n = 350,000); G9a H3K9 monomethylation, AlphaScreen, 2 h; Potency, µM (highest dose often 102 µM), actives largely listed as inhibitors; Histone-lysine N-methyltransferase EHMT2 (Homo sapiens), Q96KQ7; further: nearly all actives have a fitted effect of over 75% in size
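Readings reflect AlphaScreen signal from monomethyl-H3K9 antibody detection. HMT at 20 nM; substrate b-H3K9 500 nM; cofactor SAM 20 uM; 2 h RT reaction; compounds tested as titrations in qHTS with 15 min preincubation.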
Numbers stand for hits; n = inactive; u = inconclusive; x = not tested or not shown; ! = repeats disagree; [ ] = remark or other dose. Only some compounds are listed: those with a hit (about 8.7% of all), similar ones and a draw of the others. The call rests on the fitted dose curve; in most records, active means well fitted curve in the direction sought with a large enough effect; inconclusive means small, poorly fitted or top-dose-only effect, or another doubt; inactive means no such curve, though single readings can be large; an effect the other way counts as inactive or inconclusive.

SMILES	12-LOX inh	Sfp PPTase inh	JMJD2A Tudor	HP1b binding inh	BAZ2B block	G9a block
COc1ccc(C(=O)N2CC[C@@H]3CN(S(C)(=O)=O)[C@@H]3C2)c(OC)n1	n	x	x	x	x	x
Cc1ccc(CNC(=O)C2Cn3cccc3C(=O)N2C)o1 (stereo unspecified)	n	x	x	x	x	x
c1ccc(C(c2ccccc2)N2CCN(C(c3ccccn3)c3nnnn3C3CCCC3)CC2)cc1 (stereo unspecified)	x	n	n	n	n	n
CCCS(=O)(=O)N1CCN(CCCc2ccccc2)CC1	u	n	5.6µM	u	79µM	10µM
Cc1ccc(NC(=O)c2sccc2C)cc1I	n	x	x	x	x	x
Cc1ccc(O)c(N=NC2=C(O)CC(C)(C)CC2=O)c1	u	n	56µM	n	32µM	u
CC(=O)c1ccc(N2CCN(CC(O)COC(c3ccccc3)c3ccccc3C)CC2)cc1 (stereo unspecified)	0.63µM	u	4.5µM	45µM	25µM	8.9µM
Cc1ccc(N2C(=O)CS(=O)(=O)C23C(=O)N(C)c2ccccc23)cc1F (stereo unspecified)	u	x	n	n	n	12.6µM
O=S(=O)(NCc1ccc(N2CCOCC2)nc1)c1ccc(Cl)c(Cl)c1	n	x	x	x	x	x
CCOC(=O)c1ccc(Nc2nc(=O)c3cccnc3s2)cc1	n	n	n	n	n	28µM
O=C(CN1CC2CC(C1)[C@H]1CCCC(=O)N1C2)NCCCN1CCOCC1 (stereo partly specified)	n	x	x	x	x	x
Cc1cccc(N2CCN(C(=O)C3CCN(c4nnc(-n5cccc5)s4)CC3)CC2C)c1 (stereo unspecified)	n	n	u	n	u	50µM
CCS(=O)(=O)Nc1ccc(C)n(CC(=O)NCc2cc(F)ccc2F)c1=O	n	x	x	x	x	x
COc1ccc(NC2CCCN(C(=O)c3ccc(C(C)=O)cc3)C2)cc1 (stereo unspecified)	n	n	n	n	n	n
CSc1ccc(/C=N/NC(=O)CN2CCN(Cc3ccc(Cl)cc3)CC2)cc1	n	n	n	u	n	n
COc1cccc(/C=C/C(=O)OCC(=O)Nc2ccc(S(=O)(=O)N3CCCC3)cc2)c1	n	79µM	n	n	n	n
COC(=O)[C@@]1(Cc2ccc(F)cc2)[C@H]2c3cc(C(=O)N(C)C)n(Cc4ccc(OC)c(OC)c4)c3C[C@H]2CN1C(=O)c1ccccc1	n	n	u	n	u	50µM
Cc1c(C(=O)N(Cc2ccc(N(C)C)cc2)CC2CCCO2)oc2ccccc12 (stereo unspecified)	n	n	28µM	u	11µM	14µM!
O=C1CN(C(=O)COC(=O)c2cccs2)c2ccccc2N1	n	x	n	n	n	n[2.33 µM]
CCCc1cc(C(=O)OC)c(NC(=O)CCCC(=O)O)s1	n	n	n	n	n	n
Cc1ccc2nc(CSc3nnc(Cc4cccs4)n3C3CCCCC3)cc(=O)n2c1	n	n	n	n	n	u
COc1ccc(C2CC(c3ccccc3)=NN2c2ccc(S(N)(=O)=O)cc2)cc1OC (stereo unspecified)	u	89µM	n	n	n	x
CCC(C)c1ccccc1N1CC(C(=O)Nc2ccc(S(=O)(=O)N3CCOCC3)cc2)CC1=O (stereo unspecified)	n	x	n	n	n	50µM
O=C(O)C1=C(Nc2ccccc2)OCC1=O	u	n	u	n	n	40µM
O=c1cc(CSc2nnnn2-c2ccccc2)[nH]c2[nH]n(-c3ccccc3)c(=O)c12	n	n	89µM	n	u	u
SMILES	12-LOX inh	Sfp PPTase inh	JMJD2A Tudor	HP1b binding inh	BAZ2B block	G9a block
Cc1ccc(C)c(N2CCN(CCCNC(=O)Cn3c(-c4cccs4)cc4ccccc43)CC2)c1	n	x	u	n	35µM	u
COc1ccc(C2CC(c3ccccc3)=NN2c2ccc(Cl)c(C(=O)O)c2)cc1 (stereo unspecified)	u	56µM	n	n	n	x
CC1=C(C(=O)OC(C)C)C(c2cccs2)N2C(=O)C(C)SC2=N1 (stereo unspecified)	n	n	79µM	n	n	n
Cc1ccc(NCC(=O)N=Nc2c(O)n(C)c3ccccc23)cc1	n	u	n	n	17.8µM	x
CCc1ccc(OC(=O)/C=C/c2ccco2)cc1	n	n	n	n	u	x
Cc1c(C(=O)N2C[C@@H](C(=O)O)C[C@H](C(=O)NC3CC3)C2)sc2ccccc12	n	x	x	x	x	x
C[N+]1(CC(=O)OCCCc2ccccc2)CCOCC1	u	n	50µM	n	45µM	71µM
O=C(O)CSc1nnc(-c2ccncc2)n1-c1ccc(Cl)cc1	n	n	n	n	n	u
CCc1nc2c(c(-c3ccc(Cl)cc3)n1)CN(Cc1cccc(F)c1)CC2	n	x	x	x	x	x
COCCN(C(=S)Nc1c(C)cc(C)cc1C)C(C)c1cccnc1 (stereo unspecified)	n	11µM	n	u	n	7.1µM
Nc1ccc(N2CCCCC2)c(S(=O)(=O)Nc2ccccc2Cl)c1	u	28.2µM	u	u	u	14.1µM
O=C(Nc1ccc2ncccc2c1)c1ccccc1Cl	44.7µM	n	n	n	n	10µM
COc1cccc(CN2CC3(CCN(C)C3)c3cc(C(=O)NC4CCCCC4)ccc32)c1 (stereo unspecified)	n	x	x	x	x	x
Cc1ccc2c(C(=O)O)csc2c1	n	x	x	x	x	x
CC(=O)NNc1nc(-c2ccc(NC(C)=O)cc2)cs1	n	50µM	n	n	u	u
O=C([C@@H]1C[C@@H](O)[C@H](O)[C@@H]2NC(=S)N(c3ccc4c(c3)OCO4)[C@@H]21)N1CCOCC1	n	x	x	x	x	x
COc1ccccc1NC(=S)NC(=O)/C=C/c1cccs1	35µM	n	n	n	x	45µM
CCN1CCN(c2oc(-c3ccccc3)nc2S(=O)(=O)c2ccc(C)cc2)CC1	n	x	u	n	50µM	40µM
COc1ccccc1CNC(=O)N(C)CCOc1ccccc1C	n	x	x	x	x	x
S=C(NCCc1ccccn1)NC1CCCCC1	n	n	n	n	n	n
Cc1ccc2c(c1)N1C(=O)OC[C@@H]1CCN(C(=O)CC(C)C)C2	n	x	x	x	x	x
CN(C)c1ccc(-c2nc3ccc(Cl)cn3c2Nc2ccc3c(c2)OCCO3)cc1	5.6µM	x	u	u	x	u
Clc1ccccc1-c1cc(C2CCN(Cc3cc4n(n3)CCNC4)CC2)[nH]n1	n	x	x	x	x	x
COC(=O)c1ccc(CCNC(=O)c2cccc(C#N)c2)cc1	n	x	x	x	x	x
CC(=O)NC(C)c1ccc(O)cc1 (stereo unspecified)	n	x	x	x	x	x
COCCNc1ncccc1-c1cc(-c2ccccc2)nc2c(C)noc12	n	x	x	x	x	x
